Bioassay records: PubChem BioAssay, several laboratories
Most compounds without a hit are left out; they make up all but 32% or so of the library.
PostGolgi yeast: growth inhibition of a yeast mutant, post-Golgi transport screen; inhibition, % at 10 µM; post-Golgi transport phenotypic cell assay; 98,000 tested, 0.9% active; AID 739;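 note: yeast cells grown in 1536-well plates; yeast grown about 18 h at 30C before absorbance read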
CYP2C19 inh: human CYP2C19 inhibition; 96,000 tested, 21% active; inhibition, % at 5 µM; CYP2C19 Supersomes, luciferin-H EGE luminescence, 30 min;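 active = CYP2C19 inhibition above a set limit at 5 µM in the primary screen, cut at about 50% in these data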;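 note: plate controls were negative control wells for no effect and 2.5 mM tranylcypromine positive control for full effect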
CYP2C19 act: activators of human cytochrome P450 2C19. P33261. recombinant CYP2C19, luciferin-H EGE luminescence; stronger effect = higher value; 0 = fully inhibited enzyme, 1 = untreated enzyme. activation factor at 5 µM. 96,000 tested, under 10 active;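 active = activation factor of at least 2 at 5 µM in the primary screen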;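 note: 0 = wells with 2.5 mM tranylcypromine and 1 = vehicle-only wells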
CYP2C9 inhib: blocks human cytochrome P450 2C9 | inhibition, % at 5 µM | P11712 | 96,000 tested, 20% active | AID 777 | CYP2C9 Supersomes, luciferin-H conversion, luminescence;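 active = blocking of liver enzyme CYP2C9 beyond about 50% at 5 µM, limit read from the data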
Target sequence (P11712 whole entry, looked up): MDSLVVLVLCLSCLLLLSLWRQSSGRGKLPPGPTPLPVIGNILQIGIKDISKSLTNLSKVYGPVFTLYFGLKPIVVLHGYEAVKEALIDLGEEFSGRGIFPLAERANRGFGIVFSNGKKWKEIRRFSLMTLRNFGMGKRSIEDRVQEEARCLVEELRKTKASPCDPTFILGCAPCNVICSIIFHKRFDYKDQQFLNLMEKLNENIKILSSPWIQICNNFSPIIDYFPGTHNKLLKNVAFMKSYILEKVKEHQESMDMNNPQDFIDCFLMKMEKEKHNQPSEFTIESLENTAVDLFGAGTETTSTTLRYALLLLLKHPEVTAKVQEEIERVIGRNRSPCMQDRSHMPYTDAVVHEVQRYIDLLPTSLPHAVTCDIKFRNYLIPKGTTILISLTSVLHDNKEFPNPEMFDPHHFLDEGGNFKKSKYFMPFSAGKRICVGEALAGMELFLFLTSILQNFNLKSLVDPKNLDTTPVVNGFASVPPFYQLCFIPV
CYP2C9 act: activators of human CYP2C9. recombinant CYP2C9, luciferin-H conversion, luminescence; stronger effect = higher value; factor 1 = untreated enzyme, 0 = blocked. activation factor at 5 µM. 96,000 tested, 1.4% active. AID 1024;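 active = activation factor of 2 or more for CYP2C9 at a 5 µM dose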;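 note: 0 = sulfaphenazole-blocked wells and 1 = vehicle-only wells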
PostGolgi ctrl: inhibits growth of the yeast control strain; inhibition, % at 10 µM; efflux-deficient yeast background strain, growth absorbance A615, 16 h; 98,000 tested, 5% active; AID 738
* marks the source's active call; other numbers are inactive results; . = not tested or not shown. Cut-off read from the data, not from the text of the source, unless noted: active = inhibition above about 30%; inactive = the rest.

SMILES | PostGolgi yeast | CYP2C19 inh | CYP2C19 act | CYP2C9 inhib | CYP2C9 act | PostGolgi ctrl
O=C1c2ccccc2C(=O)N1CCC(c1ccc(F)cc1)c1ccco1 (stereo unspecified) | 0 | 38 | 0.6 | 38 | 0.6 | 4
COc1ccc(NC(=O)c2ccc(Cl)c(S(=O)(=O)N3CCc4ccccc4C3)c2)cn1 | -2 | 6 | 0.9 | 14 | 0.9 | 45*
CSC1=C(C#N)C2(CCCC2)C(C#N)=C(N)N1 | . | 77* | 0.2 | 63* | 0.4 | .
CCOC(=O)C1=CN(C)C=C(C(=O)OCC)C1c1ccsc1 | -3 | 44 | 0.6 | 40 | 0.6 | 16
CC(C)NC(=O)c1cc(-n2cnnc2)ccc1Cl | 1 | -5 | 1.1 | -4 | 1 | 8
O=c1c2cc(N3CCOCC3)ccc2[nH]c(=S)n1Cc1ccco1 | 9 | 28 | 0.7 | 53* | 0.5 | 2
NC(=O)C1(N2CCCCC2)CCN(CC(=O)Nc2ccccc2-c2ccccc2)CC1 | -1 | 40 | 0.6 | 17 | 0.8 | 7
CC1CC(=O)N(CC(=O)N2CCCC2)c2ccccc2S1 (stereo unspecified) | 5 | -8 | 1.1 | -24 | 1.2 | 2
O=C1Nc2ccccc2C1=Nc1ccc(-c2nnc3n2CCCCC3)cc1 | 6 | -5 | 1 | -16 | 1.2 | 3
CCOc1ccccc1OCCCCCc1c(C)n[nH]c1C | -6 | 77* | 0.2 | 19 | 0.8 | 12
CCCCn1c(CN2CCN(C(=O)OCC)CC2)nc2c1c(=O)n(C)c(=O)n2C | -5 | -11 | 1.1 | -3 | 1 | 0
CNc1nc(Nc2ccc(C(C)=O)cc2)nc(OC(C(F)(F)F)C(F)(F)F)n1 | 7 | 1 | 1 | 22 | 0.8 | 30*
CC(=O)NCCNC(=O)CCNC(=O)c1ccc(Cl)cc1 | -7 | 8 | 0.9 | 6 | 0.9 | 2
O=c1oc2ccccc2cc1-c1nc(-c2cccs2)cs1 | 7 | -5 | 1.1 | 30 | 0.7 | 7
Cn1c(=O)c(=O)n(C)c2cc(S(=O)(=O)N3CCCCC3)ccc21 | 17 | -21 | 1.2 | -18 | 1.2 | 8
O=C(COc1ccc(S(=O)(=O)N2CCCC2)cc1Cl)NC1CCCC1 | 7 | 4 | 1 | 48 | 0.5 | -11
CCCOc1ccc(CSc2nc3ccccc3[nH]2)cc1 | -7 | 39 | 0.6 | 90* | 0.1 | -1
Cc1ccc(S(=O)(=O)N2CCCC2C(=O)N(C)Cc2cccs2)cc1 (stereo unspecified) | 11 | 32 | 0.7 | -28 | 1.3 | 0
O=C1C(c2ccccc2)SC(=Nc2ccccc2)N1S(=O)(=O)c1ccccc1 (stereo unspecified) | -2 | 4 | 1 | -5 | 1 | 27
O=C(NCCC1=CCCCC1)C1CCN(S(=O)(=O)c2cccc3cccnc23)CC1 | 1 | 32 | 0.7 | -4 | 1 | 15
O=C(c1ccc(-c2nnc(Nc3cccc(Cl)c3)c3ccccc23)cc1)N1C[C@H]2C[C@H](C1)c1cccc(=O)n1C2 | 0 | 16 | 0.8 | 30 | 0.7 | 11
COC(=O)CSc1nc(C(C)C)nc2ccccc12 | 2 | 80* | 0.2 | 43 | 0.6 | 7
COc1cccc(NC(=O)c2ccccc2-c2nc(-c3ccccc3)no2)c1 | -3 | 8 | 0.9 | 11 | 0.9 | 42*
CC1CC(=O)N(CC(=O)NCc2ccc3c(c2)OCO3)c2ccccc2S1 (stereo unspecified) | 1 | 100* | 0 | 42 | 0.6 | 6
O=C(c1ccc(Cl)cc1)C1CCN(C(=O)C2CC2)CC1 | 23 | 83* | 0.2 | 2 | 1 | 19
SMILES | PostGolgi yeast | CYP2C19 inh | CYP2C19 act | CYP2C9 inhib | CYP2C9 act | PostGolgi ctrl
O=C(O)c1ccc(NS(=O)(=O)c2ccc3nnn(O)c3c2)cc1 | -3 | -27 | 1.3 | -37 | 1.4 | -7
Cc1sc2nc(SCC(=O)NCc3ccco3)n(CCc3ccccc3)c(=O)c2c1C | -2 | 40 | 0.6 | 65* | 0.3 | 29
Cc1c(Cl)cccc1-n1nnnc1-c1cccs1 | 2 | 96* | 0 | 26 | 0.7 | 17
CCc1ccc(N2CC(C(=O)Nc3ccccc3F)CC2=O)cc1 (stereo unspecified) | -8 | 46 | 0.5 | 82* | 0.2 | 1
Cn1c(=O)c(-c2ccccc2)nn2c3ccccc3nc12 | -5 | 62* | 0.4 | 74* | 0.3 | 12
Cc1cccc(OCC(=O)NNC(=O)Nc2cccc(Cl)c2)c1C | -3 | 2 | 1 | -3 | 1 | -8
CC(NC(=O)C(c1ccccc1)c1ccccc1)C(=O)O (stereo unspecified) | -1 | -6 | 1.1 | 11 | 0.9 | 14
COc1ccc(CCNC(=O)c2cccnc2)cc1 | -2 | 35 | 0.7 | 29 | 0.7 | 19
CCOc1ccc2nc(SCC(=O)N3CCCCCC3)c(C#N)cc2c1 | -1 | 18 | 0.8 | 69* | 0.3 | 19
O=C(CS(=O)(=O)Cc1ccccc1)Nc1nc2c(s1)CCCC2 | -13 | 56* | 0.4 | -3 | 1 | 25
Cn1nc(OCc2ccccc2)ccc1=O | -9 | 2 | 1 | 2 | 1 | 5
CC(C)N(C(=O)CSc1nnc(NC(=O)C2CCC2)s1)C(C)C | -3 | -10 | 1.1 | -29 | 1.3 | -4
CC1(C)N=C(SCC(=O)Nc2ccc(Cl)cc2Cl)C(c2ccccc2)=N1 | -11 | 55* | 0.5 | 62* | 0.4 | 11
CCCNC(=O)c1cc(OC)c(OC)cc1[N+](=O)[O-] | 1 | -14 | 1.1 | -23 | 1.2 | 1
CCOC(=O)/C(=N\Nc1ccc(OC)cc1)c1csc(Nc2ccccc2)n1 | -4 | 11 | 0.9 | 44 | 0.6 | 14
CCOc1ccccc1N(CC(=O)N1CCOCC1)S(=O)(=O)c1ccccc1 | -8 | 29 | 0.7 | 76* | 0.2 | 1
CCCc1[nH]nc2c1C(CCc1ccccc1)C(C#N)=C(N)O2 (stereo unspecified) | -2 | 77* | 0.2 | 69* | 0.3 | 20
COc1ccc(-c2cc(C#N)nc(N3CCN(c4ccccc4)CC3)n2)cc1 | -6 | 17 | 0.8 | 22 | 0.8 | 15
CN(C(=O)c1cccnc1)c1nnc(-c2cccnc2)s1 | 2 | -2 | 1 | 3 | 1 | 6
C=CCn1c(SCC(=O)c2ccccc2)nnc1-c1cc2ccccc2o1 | 10 | 78* | 0.2 | 43 | 0.6 | 26
CCc1ccc(C(=O)NCc2cccs2)s1 | -2 | 80* | 0.2 | 45 | 0.5 | 8
COc1cc(/C=C(/C#N)c2nc3ccccc3[nH]2)ccc1OCC(=O)Nc1ccccc1C(C)C | 2 | 38 | 0.6 | 60* | 0.4 | 17
CC(NS(=O)(=O)c1ccccc1)C(N)=O (stereo unspecified) | 3 | -5 | 1.1 | -23 | 1.2 | 11
COc1ccccc1Nc1ccc(C(=O)NC2CCCCC2)cn1 | 18 | 24 | 0.8 | -97 | 2* | 12
Cc1nnc(NC(=O)C2CCCO2)s1 (stereo unspecified) | 5 | . | . | . | . | 7
Cc1ccccc1OCC(=O)Nc1ccccc1CO | 7 | 72* | 0.3 | 19 | 0.8 | 24
